From PubChem BioAssay
This is a sample that favours compounds with a hit; in the whole collection about 7.8% have one here.
MARV entry inh: inhibitors of Marburg virus binding or cell entry | Marburg virus pseudotyped entry inhibition, cell reporter | actives 1.8% (n = 300,000) | Potency, µM (series often up to 37.8 µM), for inactives: top-dose activity change, negative = inhibition, most hits filed as inhibitors; calls by dose curve; tested in HEK293 cells; further: potency means the concentration at half of the fitted maximal effect
HCMV antiviral: blocks human cytomegalovirus replication | HFF cells, HCMV-luciferase reporter, 72 h; hits give low values | activity change, negative = inhibition, % at 57.5 µM | actives 4.5% (n = 410,000); in the data active means activity change below about -60%; inconclusive means no clear call, values can overlap the other calls; inactive means above about -39%
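Screen run at 2 compound doses on HFFs infected with reporter HCMV, MOI 1 PFU/cell. Luciferase activity from cell lysates at 72 h post infection gave inhibition relative to buffer-only and Salinomycin wells.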
Vaccinia Venus: inhibitors of vaccinia virus (Venus reporter) | AID 720580 | Potency, µM (series often up to 36.5 µM), inactives show top-dose activity change, negative = inhibition, usual class: inhibitors | actives 0.46% (n = 330,000) | Vaccinia virus Venus reporter expression, fluorescence; calls by dose curve; tested in A549 cells; further: potency means the concentration at half of the fitted maximal effect; nearly all actives have a fitted effect of over 30% in size
HCV inh: blocks hepatitis C virus. Huh7.5.1 HCVcc-Cre infection, luciferase reporter, 44 h. Potency, µM (doses to about 41.8 µM), without a hit: at the highest dose activity change, negative = inhibition, usual class: inhibitors. actives 3.4% (n = 340,000); active means well fitted inhibition curve with a large enough effect; inconclusive means small, poorly fitted or top-dose-only effect, or another doubt; inactive means no such curve, though single readings can be large or run the other way; further: potency means the concentration at half of the fitted maximal effect
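Whole-lifecycle infectious HCVcc-Cre system; cells 1,000/well, compound then virus (~0.5 moi) added 4 h after plating, 44 h culture. Luciferase read 15 sec following 15 min substrate incubation, room temp.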
VACV mCherry inh: vaccinia inhibition (mCherry reporter) | actives 0.63% (n = 310,000) | Potency, µM (doses to about 36.5 µM), without a hit: top-dose activity change, negative = inhibition, hits mostly inhibitors | Vaccinia virus mCherry reporter infection, fluorescence; calls by dose curve; tested in A549 cells; further: potency means the concentration at half of the fitted maximal effect; nearly all actives have a fitted effect of over 35% in size
LASV entry inh: inhibitors of Lassa virus binding or cell entry. Lassa virus pseudotype entry inhibition, cell reporter. Potency, µM (top dose mostly 37.9 µM), for the others: at the top dose activity change, negative = inhibition, actives largely listed as inhibitors. actives 1.2% (n = 300,000). AID 540256; calls by dose curve; tested in HEK293 cells; further: potency means the concentration at half of the fitted maximal effect; nearly all actives have a fitted effect of over 50% in size
An asterisk follows results filed as active; i = inactive; ? = inconclusive; · = no result shown; + = active, no number; ! = a repeat was not active; [ ] = another dose, or the depositor's remark. On the % scale 0 is the no-effect control and ±100 the full control effect.

SMILES | MARV entry inh | HCMV antiviral | Vaccinia Venus | HCV inh | VACV mCherry inh | LASV entry inh
Cc1cccc(NC(=O)c2cc3c(=O)n(Cc4ccco4)ccc3nc2C)c1 | · | ? | -7.6% | · | -6.3% | -16.2%[46.1 µM]
O=C(N/N=C(\c1ccccc1)c1cccnc1)c1ccc(O)cc1 | -8.6%[46.1 µM] | 24.0 | -17.5% | 3.3% | i | -22.2%[46.1 µM]
CCOc1ccc(NC(=O)CSc2nc3ccsc3c(=O)n2CCCCCC(=O)O)cc1 | · | +! | -5.5% | · | -7.7% | -24.0%[46.1 µM]
CCC(CC)C(=O)Nc1ccc(C(=O)OCc2cc(=O)n3nc(C4CC4)sc3n2)cc1 | · | -25.9 | 12.2% | · | -19.8% | ?
COc1ccc(-c2csc3nc(-c4ccccc4OC)oc(=O)c23)cc1 | ? | -69.4* | ? | -17.1% | ? | -4.0%[46.1 µM]
COc1ccc(Cl)cc1NC(=O)c1cccc(-n2cnnn2)c1 | -15.2% | -63.3* | -18.8% | 10µM* | -17.5% | -4.3%
Cc1ccc2c(CC(=O)N(Cc3cccc(Cl)c3)C3CCS(=O)(=O)C3)coc2c1 (centres undefined) | -28.8%[46.1 µM] | 10.1 | -8.2% | · | -12.3% | -11.5%[46.1 µM]
COc1ccc(S(=O)(=O)N2CCCN(CC(=O)Nc3ccc(OC)cc3OC)CC2)cc1 | 4.1%[46.1 µM] | -21.3 | -0.8% | · | -0.8% | -10.8%[46.1 µM]
c1ccc(-c2csc(Nc3ccc4c(c3)OCCO4)n2)cc1 | ? | 54.1 | -19.5% | -15.1% | -17.1% | 10µM*
O=C1C(Cl)=C(NCCCO)C(=O)c2ccccc21 | ? | -29.1 | -9.7% | 12.6µM* | · | -18.2%
COc1cccc(CNC(=O)C(=O)NCC(c2cccs2)S(=O)(=O)c2cccs2)c1 (centres undefined) | · | -10.9 | ? | · | ? | -13.2%[46.1 µM]
COCCn1c(-c2cccc([N+](=O)[O-])c2)nc2c1c(=O)[nH]c(=O)n2Cc1ccccc1 | ? | -87.3* | -5.4% | -19.5% | -8.5% | ?
CCn1cc(CN2CCC(C(=O)Nc3cccc(-c4cccc(F)c4)c3)CC2)cn1 | -25.1% | -62.6* | -23.6% | 8.91µM* | -6.7% | -14.7%
Cc1ccccc1C(=O)Nc1nnc(SCc2cc(=O)c3c(C)ccc(C)c3[nH]2)s1 | · | 19.9 | ? | · | -23.3% | -14.6%[46.1 µM]
COc1ccccc1N(CC(=O)N1CCC(C)CC1)S(=O)(=O)c1ccc(C)cc1 | -7.5%[46.1 µM] | -30.3 | -11.5% | · | -13.6% | 2.1%[46.1 µM]
O=C1N=C(N2CCC(Cc3ccccc3)CC2)S/C1=C/c1cn[nH]c1-c1ccccc1 | 10.3µM* | -16.6 | · | ? | · | ?
CC(=O)O[C@]1(C(C)=O)CC[C@H]2[C@@H]3C=C(Cl)C4=CC(=O)[C@@H]5C[C@@H]5[C@]4(C)[C@H]3CC[C@@]21C | ? | -90.0*! | ? | 7.1% | ? | 16.4µM*
Cc1nc2ccc(NS(=O)(=O)c3ccc(F)c(C)c3)cc2[nH]1 | · | -60.1* | · | 7.08µM* | · | ·
Nc1ccc(-c2nc3cc(N)ccc3s2)cc1 | ? | 57.9 | -8.2% | ? | -1.1% | ?
CCCCCn1c(=O)c(C(=O)Nc2ccccc2N)c(O)c2ccccc21 | · | -37.7 | · | ? | · | ·
Cc1cc(C)c2c(CN(Cc3ccccc3)Cc3ccccc3)cc(=O)oc2c1 | · | ? | 0.6% | · | i | 22.3µM*
CCNC(=O)O/N=C(\C)c1sc(-c2ccccc2)nc1C | ? | 62.7 | -15.4% | 11.2µM* | -7.4% | -15.3%
CC(=O)c1cccc(Nc2nc(-c3ccccc3)cs2)c1 | ? | 48.1 | ? | 2.51µM* | -29.7% | ?
CCN(CC)C(=O)Oc1cc2c(-c3cc4cccc(OC)c4o3)cc(=O)oc2cc1C | 26.4%[46.1 µM] | -17.0 | 1.6% | 6.31µM* | i | ?
CCN(CC)CCCNC(=O)CCc1c(C)nc2c(c1C)c(=O)n(C)c(=O)n2C | 2.0%[46.1 µM] | -65.1* | 3.8% | · | 7.4% | 4.5%[46.1 µM]
SMILES | MARV entry inh | HCMV antiviral | Vaccinia Venus | HCV inh | VACV mCherry inh | LASV entry inh
O=C(CSc1nc2ccccc2c(=O)n1CCCN1CCOCC1)c1c[nH]c2ccccc12 | ? | ? | -16.2% | 14.1µM* | -17.4% | ?
Nc1ccc2nc(-c3ccccc3)sc2c1 | ? | -31.6 | -11.8% | ? | -23.7% | 3.16µM*
CC(C)C[C@H]1CN([C@@H](Cc2ccc(O)cc2)CN2CCC[C@@H]2CN2C(=S)NC[C@@H]2Cc2ccccc2)C(=S)N1CC1CCCCC1 | · | -16.4 | -17.8% | · | -13.6% | ·
O=C(N[C@H]1CC[C@@]23CCCN2C(=O)CCC[C@H]3[C@H]1Cc1ccccc1)C1CCC1 | · | 12.0 | · | · | · | ·
COc1ccc(NC(=O)c2oc3ccc(S(=O)(=O)N(C)C4CCCCC4)cc3c2C)cc1Cl | · | -77.4* | -11.7% | · | -13.2% | 11.9%[46.1 µM]
CC1(C(=O)NS(=O)(=O)c2cccs2)CCN1C(=O)CC(c1ccccc1)c1ccccc1 (centres undefined) | · | 7.0 | · | · | · | ·
O=C1CN(C(=O)COc2ccc(Cl)cc2)C(c2ccc(F)cc2)c2cc(Br)ccc2N1 (centres undefined) | ? | -11.7 | ? | · | ? | ?
Cc1ccc(-c2nc(S(=O)(=O)c3ccc(F)cc3)c(SCC(=O)NCC3CCCO3)o2)cc1 (centres undefined) | ? | -38.2 | -2.3% | 2.4% | -6.8% | -0.4%
Cc1cc2oc(=O)cc(-c3cc4ccccc4o3)c2cc1OC(=O)N(C)C | 3.1%[46.1 µM] | -16.2 | -2.8% | 5.01µM* | -10.0% | -22.9%[46.1 µM]
OC(CN1CCOCC1)CN1CCOCC1 | -0.4% | -64.6* | 4.8% | 1.9% | i | 2.7%
CCCCNC(=O)CSc1nc2ccccc2c(=O)n1CC1COc2ccccc2O1 (centres undefined) | -2.4% | 36.8 | · | 2.82µM* | · | -1.5%
O=C1Nc2ccccc2C(=O)N2[C@H](c3cccc(Br)c3)[C@@H]3C(=O)N(Cc4ccccc4)C(=O)[C@@H]3[C@H]12 | · | -60.4* | 0.0% | 2.8%[8.37 µM] | -15.6% | ·
O=C(Nc1cccc(-c2csc(Nc3cccc(C(F)(F)F)c3)n2)c1)c1ccccc1 | · | -3.7 | ? | ? | ? | ·
COc1cccc(Cc2nc3cccnc3n2C2CCN(C(=O)c3n[nH]c4c3CCCC4)CC2)c1 | · | · | 1.5% | · | -13.1% | ·
COC(=O)C[C@H](NC(=O)[C@H](C)NC(=O)[C@@H](NC(=O)OCc1ccccc1)C(C)C)C(=O)CF | · | · | -17.4% | · | i | ·
CCC(C(=O)NCCC(C)C)n1ccc2cc(S(=O)(=O)N3CCCCC3)ccc21 (centres undefined) | · | · | 0.0%[7.34 µM] | 10µM* | i[7.34 µM] | ·
CCOc1ccc(NC(=O)c2ccc3c(=O)n4c(nc3c2)CCCCC4)cc1 | -2.2%[46.1 µM] | -63.1*! | ? | 11.2µM* | -4.6% | -2.3%[46.1 µM]
O=c1c2ccccc2nc(SCc2ccc(F)cc2Cl)n1CCCN1CCOCC1 | · | -38.8 | · | 10µM* | · | ·
COc1cc(C)c2occ(/C(C)=N\O)c2c1 | 5.2% | 42.6 | · | 8.91µM* | · | 5.1%
CC(C)C[C@H]1CNC(=S)N1C[C@H]1CCCN1C[C@H](Cc1ccc(O)cc1)N1C[C@H](Cc2ccccc2)N(CC2CCCCC2)C1=S | · | -34.3 | -17.0% | · | -0.3% | ·
C=CCOc1ccc(CNC(C)(C)CO)cc1OC | 12.6% | -9.8 | -3.0% | 0.6% | · | -17.7%
COCCCNC(=O)c1ccc(-c2nc(CS(=O)(=O)c3ccc(C)cc3)c(C)o2)cc1 | · | 7.9 | -11.3% | · | -7.7% | -15.9%[46.1 µM]
